Source: the supplement of paper PMC8728848
Only a selection was taken, and the strongest signals are over-represented in it overall.

Columns and labels:
Assay in all cases: glycan array binding signal (z-score within array); higher = stronger binding
Conditions in all cases: glycan notation: IUPAC condensed, linker removed
[1] = target: Fuc(a1-2)Gal(b1-4)GlcNAc(b1-3)Gal(b1-4)GlcNAc(b1-2)Man(a1-3)[Fuc(a1-2)Gal(b1-4)GlcNAc(b1-3)Gal(b1-4)GlcNAc(b1-2)Man(a1-6)]Man(b1-4)GlcNAc(b1-4)GlcNAc
Procedure, shortened: (§1)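 Columns mapping to the same glycan were averaged after glycan names were converted to IUPAC-condensed notation. The data come from 3228 arrays in the Consortium for Functional Glycomics database, limited to those with an available protein sequence. Binding is reported as a within-array Z-score averaged across arrays of one protein sequence and across linkers.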

[2] = target: Fuc(a1-2)[Gal(a1-3)]Gal(b1-4)GlcNAc
Procedure, shortened: as §1

[3] = target: Fuc(a1-2)[Gal(a1-3)]Gal(b1-4)GlcNAc(b1-2)Man
Procedure, shortened: as §1

[4] = target: Fuc(a1-2)[Gal(a1-3)]Gal(b1-4)GlcNAc(b1-6)GalNAc
Procedure, shortened: as §1

[5] = target: Fuc(a1-2)[Gal(a1-3)]Gal(b1-4)[Fuc(a1-3)]GlcNAc(b1-3)GalNAc
Procedure, shortened: as §1

[6] = target: Fuc(a1-2)[GalNAc(a1-3)]Gal(b1-4)GlcNAc(b1-2)Man(a1-3)[Fuc(a1-2)[GalNAc(a1-3)]Gal(b1-4)GlcNAc(b1-2)Man(a1-6)]Man(b1-4)GlcNAc(b1-4)[Fuc(a1-6)]GlcNAc
Procedure, shortened: as §1

[7] = target: Fuc(a1-3)[Gal(b1-4)]GlcNAc(b1-3)Gal(b1-4)[Fuc(a1-3)]GlcNAc(b1-3)Gal(b1-4)[Fuc(a1-3)]GlcNAc
Procedure, shortened: as §1

[8] = target: Fuc(a1-3)[Gal(b1-4)]GlcNAc6S
Procedure, shortened: as §1

[9] = target: Fuc(a1-3)[Gal3S(b1-4)]GlcNAc6S
Procedure, shortened: as §1

Fuc(a1-4)GlcNAc = target: Fuc(a1-4)GlcNAc
Procedure, shortened: as §1

Gal(a1-3)Gal = target: Gal(a1-3)Gal
Procedure, shortened: as §1

Gal(b1-3)GalNAc = target: Gal(b1-3)GalNAc
Procedure, shortened: as §1

[10] = target: Gal(b1-3)GlcNAc(b1-2)Man(a1-3)[Gal(b1-3)GlcNAc(b1-2)Man(a1-6)]Man(b1-4)GlcNAc(b1-4)GlcNAc
Procedure, shortened: as §1

[11] = target: Gal(b1-3)GlcNAc(b1-3)Gal(b1-4)GlcNAc(b1-3)Gal(b1-4)GlcNAc(b1-2)[Gal(b1-3)GlcNAc(b1-3)Gal(b1-4)GlcNAc(b1-3)Gal(b1-4)GlcNAc(b1-6)]Man(a1-6)[Gal(b1-3)GlcNAc(b1-3)Gal(b1-4)GlcNAc(b1-3)Gal(b1-4)GlcNAc(b1-2)Man(a1-3)]Man(b1-4)GlcNAc(b1-4)[Fuc(a1-6)]GlcNAc
Procedure, shortened: as §1

[12] = target: Gal(b1-3)[Fuc(a1-4)]GlcNAc(b1-2)Man
Procedure, shortened: as §1

[13] = target: Gal(b1-3)[Fuc(a1-4)]GlcNAc(b1-3)Gal(b1-3)[Fuc(a1-4)]GlcNAc
Procedure, shortened: as §1

Gal(b1-4)Gal = target: Gal(b1-4)Gal
Procedure, shortened: as §1

[14] = target: Gal(b1-4)GlcNAc(b1-2)[Gal(b1-4)GlcNAc(b1-6)]Man(a1-6)[GlcNAc(b1-4)][Gal(b1-4)GlcNAc(b1-2)[Gal(b1-4)GlcNAc(b1-4)]Man(a1-3)]Man(b1-4)GlcNAc(b1-4)[Fuc(a1-6)]GlcNAc
Procedure, shortened: as §1

[15] = target: Gal(b1-4)GlcNAc(b1-3)Gal(b1-4)GlcNAc(b1-2)[Gal(b1-4)GlcNAc(b1-3)Gal(b1-4)GlcNAc(b1-6)]Man(a1-6)[Gal(b1-4)GlcNAc(b1-3)Gal(b1-4)GlcNAc(b1-2)Man(a1-3)]Man(b1-4)GlcNAc(b1-4)GlcNAc
Procedure, shortened: as §1

[16] = target: Gal(b1-4)GlcNAc(b1-3)Gal(b1-4)GlcNAc(b1-3)GalNAc
Procedure, shortened: as §1

[17] = target: Gal(b1-4)GlcNAc(b1-3)Gal(b1-4)GlcNAc(b1-3)[Gal(b1-4)GlcNAc(b1-3)Gal(b1-4)GlcNAc(b1-6)]GalNAc
Procedure, shortened: as §1

[18] = target: Gal(b1-4)GlcNAc(b1-3)Gal(b1-4)[Fuc(a1-3)]GlcNAc(b1-3)Gal(b1-4)[Fuc(a1-3)]GlcNAc
Procedure, shortened: as §1

[19] = target: Gal(b1-4)GlcNAc(b1-3)[Gal(b1-4)GlcNAc(b1-6)]Gal(b1-4)GlcNAc
Procedure, shortened: as §1

[20] = target: Gal(b1-4)GlcNAc(b1-3)[GlcNAc(b1-6)]Gal(b1-4)GlcNAc
Procedure, shortened: as §1

Gal3S(b1-4)Glc6S = target: Gal3S(b1-4)Glc6S
Procedure, shortened: as §1

[21] = target: GalNAc(b1-4)GlcNAc(b1-2)Man
Procedure, shortened: as §1

GalNAc(b1-4)GlcNAc6S = target: GalNAc(b1-4)GlcNAc6S
Procedure, shortened: as §1

GlcA(b1-3)GlcNAc = target: GlcA(b1-3)GlcNAc
Procedure, shortened: as §1

[22] = target: GlcNAc(a1-3)Gal(b1-4)GlcNAc
Procedure, shortened: as §1

[23] = target: GlcNAc(b1-2)[GlcNAc(b1-6)]Man(a1-6)[GlcNAc(b1-4)][GlcNAc(b1-2)Man(a1-3)]Man(b1-4)GlcNAc(b1-4)GlcNAc
Procedure, shortened: as §1

GlcNAc(b1-3)Man = target: GlcNAc(b1-3)Man
Procedure, shortened: as §1

Kdn(a2-3)Gal(b1-3)GlcNAc = target: Kdn(a2-3)Gal(b1-3)GlcNAc
Procedure, shortened: as §1

[24] = target: Man(a1-2)Man(a1-2)Man(a1-3)Man
Procedure, shortened: as §1

[25] = target: Man(a1-2)Man(a1-6)[Man(a1-3)]Man(a1-6)[Man(a1-2)Man(a1-2)Man(a1-3)]Man
Procedure, shortened: as §1

Man(a1-3)[Man(a1-6)]Man = target: Man(a1-3)[Man(a1-6)]Man
Procedure, shortened: as §1

[26] = target: Man(a1-3)[Man(a1-6)]Man(b1-4)GlcNAc(b1-4)GlcNAc
Procedure, shortened: as §1

Man(b1-4)GlcNAc = target: Man(b1-4)GlcNAc
Procedure, shortened: as §1

[27] = target: Neu5Ac(a2-3)Gal(b1-3)GalNAc6S
Procedure, shortened: as §1

[28] = target: Neu5Ac(a2-3)Gal(b1-3)GlcNAc
Procedure, shortened: as §1

Neu5Ac(a2-3)Gal(b1-4)Glc = target: Neu5Ac(a2-3)Gal(b1-4)Glc
Procedure, shortened: as §1

[29] = target: Neu5Ac(a2-3)Gal(b1-4)GlcNAc(b1-2)Man
Procedure, shortened: as §1

[30] = target: Neu5Ac(a2-3)Gal(b1-4)GlcNAc(b1-3)Gal(b1-4)GlcNAc(b1-3)[Neu5Ac(a2-3)Gal(b1-4)GlcNAc(b1-3)Gal(b1-4)GlcNAc(b1-6)]GalNAc
Procedure, shortened: as §1

[31] = target: Neu5Ac(a2-3)Gal(b1-4)GlcNAc(b1-6)[Gal(b1-3)]GalNAc
Procedure, shortened: as §1

[32] = target: Neu5Ac(a2-3)Gal(b1-4)[Fuc(a1-3)]GlcNAc(b1-2)Man
Procedure, shortened: as §1

[33] = target: Neu5Ac(a2-3)Gal(b1-4)[Fuc(a1-3)]GlcNAc(b1-6)[Neu5Ac(a2-3)Gal(b1-3)]GalNAc
Procedure, shortened: as §1

[34] = target: Neu5Ac(a2-3)GalNAc(b1-4)GlcNAc
Procedure, shortened: as §1

[35] = target: Neu5Ac(a2-3)[Neu5Ac(a2-6)]GalNAc
Procedure, shortened: as §1

[36] = target: Neu5Ac(a2-6)GlcNAc(b1-4)GlcNAc
Procedure, shortened: as §1

Neu5Ac(a2-8)Neu5Ac = target: Neu5Ac(a2-8)Neu5Ac
Procedure, shortened: as §1

[37] = target: Neu5Ac9Ac(a2-3)Gal(b1-4)GlcNAc
Procedure, shortened: as §1

[38] = target: Neu5Gc(a2-8)Neu5Gc(a2-3)Gal(b1-4)GlcNAc
Procedure, shortened: as §1

B1: Mermaid3 (Stilbonema majum) (protein)
chain: MGSSHHHHHHSSGLVPRGSHMAASGWLRSPQGTVVKLYRRSLSWSKADEFCKDVDGRLVVDRTADMHLFLIKNVLKEKKSRVWVGLRRTASHSRTWIWSDGTRQNEGDLDANLWLRDEPNDAAGEEECALFMYSPWEKAWGLNDYLCRGGCRNYQFICEKWIR
glycan array binding signal (z-score) [1]: 0.368 | glycan array binding signal (z-score) [2]: -0.174 | glycan array binding signal (z-score) [3]: -0.175 | glycan array binding signal (z-score) [4]: -0.383 | glycan array binding signal (z-score) [5]: -0.592 | glycan array binding signal (z-score) [6]: 0.166 | glycan array binding signal (z-score) [7]: -0.463 | glycan array binding signal (z-score) [8]: 3.67 | glycan array binding signal (z-score) [9]: -0.521 | glycan array binding signal (z-score) (Fuc(a1-4)GlcNAc): 1.39 | glycan array binding signal (z-score) (Gal(a1-3)Gal): -0.579 | glycan array binding signal (z-score) (Gal(b1-3)GalNAc): 0.892 | glycan array binding signal (z-score) [10]: -0.627 | glycan array binding signal (z-score) [11]: 5.6 | glycan array binding signal (z-score) [12]: 0.676 | glycan array binding signal (z-score) [13]: -0.634 | glycan array binding signal (z-score) (Gal(b1-4)Gal): 6.72 | glycan array binding signal (z-score) [14]: -0.562 | glycan array binding signal (z-score) [15]: 3.51 | glycan array binding signal (z-score) [16]: -0.185 | glycan array binding signal (z-score) [17]: -0.118 | glycan array binding signal (z-score) [18]: -0.554 | glycan array binding signal (z-score) [19]: -0.074 | glycan array binding signal (z-score) [20]: 4.93 | glycan array binding signal (z-score) (Gal3S(b1-4)Glc6S): -0.077 | glycan array binding signal (z-score) [21]: -0.708 | glycan array binding signal (z-score) (GalNAc(b1-4)GlcNAc6S): 3.6 | glycan array binding signal (z-score) (GlcA(b1-3)GlcNAc): 1.68 | glycan array binding signal (z-score) [22]: 1.05 | glycan array binding signal (z-score) [23]: -0.397 | glycan array binding signal (z-score) (GlcNAc(b1-3)Man): 5.11 | glycan array binding signal (z-score) (Kdn(a2-3)Gal(b1-3)GlcNAc): -0.708 | glycan array binding signal (z-score) [24]: -0.704 | glycan array binding signal (z-score) [25]: -0.681 | glycan array binding signal (z-score) (Man(a1-3)[Man(a1-6)]Man): 0.678 | glycan array binding signal (z-score) [26]: -0.62 | glycan array binding signal (z-score) (Man(b1-4)GlcNAc): 4.76 | glycan array binding signal (z-score) [27]: -0.112 | glycan array binding signal (z-score) [28]: -0.277 | glycan array binding signal (z-score) (Neu5Ac(a2-3)Gal(b1-4)Glc): 0.506 | glycan array binding signal (z-score) [29]: 4.26 | glycan array binding signal (z-score) [30]: -0.289 | glycan array binding signal (z-score) [31]: 4.77 | glycan array binding signal (z-score) [32]: -0.553 | glycan array binding signal (z-score) [33]: -0.153 | glycan array binding signal (z-score) [34]: 0.426 | glycan array binding signal (z-score) [35]: 4.44 | glycan array binding signal (z-score) [36]: -0.709 | glycan array binding signal (z-score) (Neu5Ac(a2-8)Neu5Ac): -0.57 | glycan array binding signal (z-score) [37]: -0.2 | glycan array binding signal (z-score) [38]: -0.787
